This is an account of results in PubChem BioAssay.

The structures appear in SMILES notation. Unmarked numbers belong to inactive results. The list shows a part of the results. The source made the active and inactive calls.

Experiment [1] addresses Voltage-gated inwardly rectifying potassium channel KCNH2 (Homo sapiens) (UniProt Q12809). Kind of experiment: hERG block by Kir2.1 inhibitor candidates – cell-based, thallium flux, counter-screen for Kir2.1 inhibitor project (AID 2236).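 Further: host cells are CHO cells stably expressing hERG.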 The note with it: hERG-expressing cells, at 10 µM, hits give high values. In general terms: Block of hERG is tested as a sign of cardiac risk.

Experiment [2] addresses Potassium channel subfamily K member 9 (Homo sapiens) (UniProt Q9NPC2). Kind of experiment: human KCNK9 potassium channel blockers – cell-based, selectivity assay for Kir2.1 inhibitor project (AID 2329). The note with it: KCNK9-expressing cells, ion flux inhibition; at 10 µM; hits give high values.
For experiment [3], the target named is Short transient receptor potential channel 4 (Mus musculus) (UniProt Q9QUQ5). The experiment in a line: DAMGO-gated TRPC4 membrane potential modulation – cell-based, second specificity screen, HEK293 TRPC4/mu-opioid, selectivity assay for TRPC6 inhibitor project, confirmation (AID 2776;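 active means compounds whose fluorescence signal differed from control wells by over 3 SD, either direction, in both duplicate plates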). The note with it: HEK293 TRPC4/MOR, membrane potential dye fluorescence; at 10 µM; hits give high values; channel activated by saturating DAMGO dose.

Experiment [4] concerns transient receptor potential cation channel C4 (TRPC4), mouse. Kind of experiment: membrane potential change in TRPC4 cells – cell-based, HEK293 TRPC4/mu-opioid, membrane potential dye, selectivity assay for TRPC6 inhibitor project, confirmation (AID 2777;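 active means rise or fall in signal beyond 3 SD of buffer-only wells in both replicate plates, either sign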;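 further: integrated kinetic ratio of fluorescence range over baseline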). The note with it: membrane potential fluorescence, at 10 µM.
The nature of experiment [5]: parental HEK293 depolarization signal interference – cell-based, second counter screen, counter-screen for TRPC6 inhibitor project, confirmation (AID 2779;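 active means membrane potential signal moving either way by over 3 SD of the maximum-effect control, in both duplicate plates, meaning non-specific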). The note with it: parental HEK293 membrane potential dye fluorescence; at 10 µM; maximal acetylcholine challenge after compound addition.
A short description of experiment [6]: nonspecific voltage dye signal in HEK293 – cell-based, parental HEK293, counter-screen for TRPC6 inhibitor project, confirmation (AID 2780;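 active means membrane potential signal shifting up or down by more than 3 SD of buffer-only wells, on both duplicate plates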;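 further: plate controls were buffer EC0 wells for no effect and acetylcholine ECmax wells for full effect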). The note with it: parental HEK293 membrane potential dye fluorescence; at 10 µM. For orientation: Counterscreens check selectivity or assay interference.
Experiment [7] has as its target Inward rectifier potassium channel 2 (Mus musculus) (UniProt P35561). Kind of experiment: Kir2.1 potassium current inhibition – cell-based, secondary, automated electrophysiology, Kir2.1 inhibitor project (AID 463252). The note with it: Kir2.1 cells, automated patch-clamp current inhibition; at 25 µM; hits give high values. Background: Patch clamp records ionic current or voltage across a cell membrane.

Experiment [8] concerns the target Short transient receptor potential channel 6 (Mus musculus) (UniProt Q61143). The experiment in a line: blockers of TRPC6 cation channel activity – HEK293 cells, membrane potential dye, duplicate, confirmation (AID 488960;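 active means fluorescence ratio falls more than 5 SD below the full-stimulation control mean, in both duplicate runs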). The note with it: ACh-evoked depolarization, at 10 µM; hits give high values.
Experiment [9] shares this target. The experiment in a line: mouse TRPC6 channel activators, confirmation, HEK293 cells, membrane potential dye, duplicate (AID 488961;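 active means ratio signal rise beyond 5 SD above unstimulated control wells' mean, seen in both duplicate runs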). The note with it: HEK293-TRPC6 membrane potential dye fluorescence, FDSS; at 10 µM.
A short description of experiment [10]: parental CHO-K1 cell activation, no KCNQ2 – FluxOR thallium flux, duplicate, counter-screen for KCNQ2 potentiator project, confirmation (AID 2282;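 active means signal rise of at least 3 SD above the untreated control mean, in both duplicate wells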;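 further: counter screen of KCNQ2 potentiator hits so any rise reflects channel-independent effects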). The note with it: parental CHO-K1 cells, FluxOR thallium flux fluorescence; at 10 µM; hits give high values; zero = vehicle mean+3SD, 100% = vehicle-minus-blank window.
Experiment [11] has as its target Potassium voltage-gated channel subfamily KQT member 1 (Homo sapiens) (UniProt P51787). The experiment in a line: KCNQ1 activation in stable CHO cells – cell-based, FluxOR thallium flux, selectivity assay for KCNQ2 potentiator project, confirmation (AID 2283;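 active means fluorescence ratio rise of at least 3 SD of vehicle wells above their mean, in both replicate wells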;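 further: 0% = vehicle mean plus 3 SD and 100% = vehicle minus unstimulated blank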). The note with it: FluxOR thallium flux fluorescence, at 10 µM, hits give high values, beyond 3SD, as % of vehicle-control signal.

The target in experiment [12] is Potassium voltage-gated channel subfamily KQT member 2 (Rattus norvegicus) (UniProt O88943). The experiment in a line: KCNQ2 potassium channel activity enhancers – cell-based, CHO, FluxOR thallium flux, duplicate, confirmation (AID 2287;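 active means fluorescence ratio rising 3 SD or more over the vehicle control mean in both replicates, plus primary screen hit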;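 further: peak minus minimum thallium fluorescence divided by baseline after K/Tl stimulus; 0% = vehicle mean plus 3 SD and 100% = vehicle minus unstimulated blank difference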). The note with it: CHO-KCNQ2 cells, FluxOR thallium flux fluorescence; at 10 µM; hits give high values.
The target in experiment [13] is Inward rectifier potassium channel 2 (Mus musculus) (UniProt P35561). Kind of experiment: PubChem AID 2345.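 Further: 0% = vehicle mean plus 3 SD and 100% = vehicle minus no-stimulus blank window.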 The note with it: HEK293 Kir2.1, FluxOR thallium flux fluorescence; at 10 µM; hits give high values.
The target in experiment [14] is Potassium voltage-gated channel subfamily KQT member 2 (Rattus norvegicus) (UniProt O88943). The experiment in a line: W236L mutant KCNQ2 current enhancers – cell-based, rat KCNQ2 W236L, CHO, automated patch clamp, mechanism study for KCNQ2 potentiator project (AID 2558;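 active means current increase at least 3 SD of the untreated controls above them in both duplicate recordings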). The note with it: at 25 µM.
The target in experiment [15] is Potassium voltage-gated channel subfamily KQT member 1 (Homo sapiens) (UniProt P51787). Kind of experiment: enhancement of KCNQ1 channel thallium flux – FluxOR thallium flux, CHO cells, duplicates, confirmation (AID 493007;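 active means potentiation averaged over duplicate wells exceeding buffer-only control mean by more than 3 SD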;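 further: 0% = buffer-only wells and 100% = R-L3 activator control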). The note with it: KCNQ1 cell line, FluxOR thallium flux fluorescence, at 10 µM; hits give high values, % of reference activator effect, buffer zero.

Experiment [16] addresses Potassium voltage-gated channel subfamily KQT member 2 (Rattus norvegicus) (UniProt O88943). The experiment in a line: KCNQ2 thallium flux enhancement – KCNQ2-CHO-K1 cells, selectivity assay for KCNQ1 potentiator project (AID 493009;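 active means mean duplicate potentiation above the buffer control mean plus 5 SD of buffer wells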;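 further: assay conditions were tuned for KCNQ1 rather than KCNQ2 modulators; signal is max minus min fluorescence divided by baseline after thallium stimulus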). The note with it: FluxOR thallium flux fluorescence, at 10 µM; hits give high values, scaled: buffer 0, activator control 100.
The target of experiment [17] is Potassium voltage-gated channel subfamily KQT member 1 (Homo sapiens) (UniProt P51787). Kind of experiment: KCNQ1 activators by electrophysiology – IonWorks patch clamp, KCNQ1-CHO cells, orthogonal assay for KCNQ1 potentiator project, confirmation (AID 493184;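 active means current rise at least 3 SD above the untreated control mean in each of two repeat wells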). The note with it: automated patch clamp current, at 10 µM.

Sequence of Potassium voltage-gated channel subfamily KQT member 1 (Homo sapiens) (P51787 whole entry, looked up): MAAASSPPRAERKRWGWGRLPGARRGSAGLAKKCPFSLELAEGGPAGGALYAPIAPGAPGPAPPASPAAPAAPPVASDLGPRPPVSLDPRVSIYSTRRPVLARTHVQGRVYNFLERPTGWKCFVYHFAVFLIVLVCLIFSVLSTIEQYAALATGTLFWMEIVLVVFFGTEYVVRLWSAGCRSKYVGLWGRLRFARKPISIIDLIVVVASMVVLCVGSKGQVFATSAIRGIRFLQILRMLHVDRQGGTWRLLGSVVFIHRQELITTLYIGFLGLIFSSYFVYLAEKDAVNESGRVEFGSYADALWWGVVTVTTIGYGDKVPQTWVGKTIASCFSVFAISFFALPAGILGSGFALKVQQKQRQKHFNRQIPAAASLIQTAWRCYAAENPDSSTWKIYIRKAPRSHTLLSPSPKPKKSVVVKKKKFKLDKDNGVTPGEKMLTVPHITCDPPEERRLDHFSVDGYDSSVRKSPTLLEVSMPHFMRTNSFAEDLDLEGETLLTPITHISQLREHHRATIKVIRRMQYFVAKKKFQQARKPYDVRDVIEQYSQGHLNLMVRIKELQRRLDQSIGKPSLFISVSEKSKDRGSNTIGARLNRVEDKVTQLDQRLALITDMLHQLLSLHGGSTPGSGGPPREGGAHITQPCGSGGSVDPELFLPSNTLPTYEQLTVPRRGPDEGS
Sequence of Inward rectifier potassium channel 2 (Mus musculus) (P35561 whole entry, looked up): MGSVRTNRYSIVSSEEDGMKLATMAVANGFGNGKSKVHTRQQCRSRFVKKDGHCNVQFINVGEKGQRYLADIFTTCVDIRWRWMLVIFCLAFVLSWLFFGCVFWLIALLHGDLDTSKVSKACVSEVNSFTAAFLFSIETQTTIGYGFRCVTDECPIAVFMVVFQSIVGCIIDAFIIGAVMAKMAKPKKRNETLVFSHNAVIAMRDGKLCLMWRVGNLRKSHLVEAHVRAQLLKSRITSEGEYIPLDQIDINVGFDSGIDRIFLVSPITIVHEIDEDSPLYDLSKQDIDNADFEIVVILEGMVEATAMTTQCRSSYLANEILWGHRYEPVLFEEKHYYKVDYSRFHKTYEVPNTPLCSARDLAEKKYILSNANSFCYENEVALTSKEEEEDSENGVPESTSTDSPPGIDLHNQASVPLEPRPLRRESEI
Sequence of Short transient receptor potential channel 6 (Mus musculus) (Q61143 whole entry, looked up): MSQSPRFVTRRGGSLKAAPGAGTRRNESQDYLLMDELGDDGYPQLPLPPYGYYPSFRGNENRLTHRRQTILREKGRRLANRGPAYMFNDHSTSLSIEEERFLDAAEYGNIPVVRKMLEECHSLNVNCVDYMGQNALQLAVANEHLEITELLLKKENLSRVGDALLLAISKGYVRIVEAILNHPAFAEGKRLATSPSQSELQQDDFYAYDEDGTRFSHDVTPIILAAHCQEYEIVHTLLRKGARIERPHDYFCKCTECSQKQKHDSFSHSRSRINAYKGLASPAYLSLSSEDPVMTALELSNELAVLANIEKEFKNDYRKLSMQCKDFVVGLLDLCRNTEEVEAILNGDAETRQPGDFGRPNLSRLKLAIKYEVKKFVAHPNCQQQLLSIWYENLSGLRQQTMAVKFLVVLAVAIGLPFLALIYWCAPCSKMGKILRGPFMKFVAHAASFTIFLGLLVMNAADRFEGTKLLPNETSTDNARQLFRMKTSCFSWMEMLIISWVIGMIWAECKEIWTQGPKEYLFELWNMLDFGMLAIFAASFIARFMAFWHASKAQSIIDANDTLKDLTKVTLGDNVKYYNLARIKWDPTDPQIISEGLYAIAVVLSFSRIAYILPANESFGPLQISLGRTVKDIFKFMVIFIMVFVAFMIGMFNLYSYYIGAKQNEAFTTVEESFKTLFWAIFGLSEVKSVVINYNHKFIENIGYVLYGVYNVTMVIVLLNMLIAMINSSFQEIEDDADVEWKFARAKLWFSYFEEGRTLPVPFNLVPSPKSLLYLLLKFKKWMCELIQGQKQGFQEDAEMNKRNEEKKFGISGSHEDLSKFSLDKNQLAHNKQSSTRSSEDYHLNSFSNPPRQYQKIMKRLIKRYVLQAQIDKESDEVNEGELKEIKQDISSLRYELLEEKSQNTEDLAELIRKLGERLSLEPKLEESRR
Sequence of Short transient receptor potential channel 4 (Mus musculus) (Q9QUQ5 whole entry, looked up): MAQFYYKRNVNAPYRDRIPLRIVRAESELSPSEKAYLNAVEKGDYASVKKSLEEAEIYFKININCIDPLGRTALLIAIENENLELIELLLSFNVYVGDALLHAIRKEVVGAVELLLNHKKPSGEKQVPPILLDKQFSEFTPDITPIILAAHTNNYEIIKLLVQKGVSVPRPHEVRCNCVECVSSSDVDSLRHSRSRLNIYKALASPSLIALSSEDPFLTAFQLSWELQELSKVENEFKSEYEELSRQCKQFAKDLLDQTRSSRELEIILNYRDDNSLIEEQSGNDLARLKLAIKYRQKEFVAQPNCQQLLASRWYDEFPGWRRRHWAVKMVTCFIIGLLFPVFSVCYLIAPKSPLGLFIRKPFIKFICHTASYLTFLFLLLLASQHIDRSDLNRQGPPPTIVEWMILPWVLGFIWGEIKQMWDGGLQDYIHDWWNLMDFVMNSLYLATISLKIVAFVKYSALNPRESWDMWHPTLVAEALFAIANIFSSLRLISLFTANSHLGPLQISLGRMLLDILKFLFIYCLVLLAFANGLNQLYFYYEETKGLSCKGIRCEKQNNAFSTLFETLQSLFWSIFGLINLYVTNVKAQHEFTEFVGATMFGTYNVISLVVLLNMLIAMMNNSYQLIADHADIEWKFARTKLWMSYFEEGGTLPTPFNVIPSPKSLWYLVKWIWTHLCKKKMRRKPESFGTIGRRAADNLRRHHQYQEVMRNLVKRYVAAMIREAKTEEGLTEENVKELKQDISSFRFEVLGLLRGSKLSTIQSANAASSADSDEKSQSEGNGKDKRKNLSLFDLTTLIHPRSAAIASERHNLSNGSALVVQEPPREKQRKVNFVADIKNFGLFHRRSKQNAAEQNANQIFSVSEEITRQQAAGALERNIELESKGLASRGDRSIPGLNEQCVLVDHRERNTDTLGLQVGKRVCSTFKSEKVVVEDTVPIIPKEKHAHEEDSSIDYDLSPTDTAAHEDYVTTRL
Sequence of Voltage-gated inwardly rectifying potassium channel KCNH2 (Homo sapiens) (Q12809 whole entry, looked up): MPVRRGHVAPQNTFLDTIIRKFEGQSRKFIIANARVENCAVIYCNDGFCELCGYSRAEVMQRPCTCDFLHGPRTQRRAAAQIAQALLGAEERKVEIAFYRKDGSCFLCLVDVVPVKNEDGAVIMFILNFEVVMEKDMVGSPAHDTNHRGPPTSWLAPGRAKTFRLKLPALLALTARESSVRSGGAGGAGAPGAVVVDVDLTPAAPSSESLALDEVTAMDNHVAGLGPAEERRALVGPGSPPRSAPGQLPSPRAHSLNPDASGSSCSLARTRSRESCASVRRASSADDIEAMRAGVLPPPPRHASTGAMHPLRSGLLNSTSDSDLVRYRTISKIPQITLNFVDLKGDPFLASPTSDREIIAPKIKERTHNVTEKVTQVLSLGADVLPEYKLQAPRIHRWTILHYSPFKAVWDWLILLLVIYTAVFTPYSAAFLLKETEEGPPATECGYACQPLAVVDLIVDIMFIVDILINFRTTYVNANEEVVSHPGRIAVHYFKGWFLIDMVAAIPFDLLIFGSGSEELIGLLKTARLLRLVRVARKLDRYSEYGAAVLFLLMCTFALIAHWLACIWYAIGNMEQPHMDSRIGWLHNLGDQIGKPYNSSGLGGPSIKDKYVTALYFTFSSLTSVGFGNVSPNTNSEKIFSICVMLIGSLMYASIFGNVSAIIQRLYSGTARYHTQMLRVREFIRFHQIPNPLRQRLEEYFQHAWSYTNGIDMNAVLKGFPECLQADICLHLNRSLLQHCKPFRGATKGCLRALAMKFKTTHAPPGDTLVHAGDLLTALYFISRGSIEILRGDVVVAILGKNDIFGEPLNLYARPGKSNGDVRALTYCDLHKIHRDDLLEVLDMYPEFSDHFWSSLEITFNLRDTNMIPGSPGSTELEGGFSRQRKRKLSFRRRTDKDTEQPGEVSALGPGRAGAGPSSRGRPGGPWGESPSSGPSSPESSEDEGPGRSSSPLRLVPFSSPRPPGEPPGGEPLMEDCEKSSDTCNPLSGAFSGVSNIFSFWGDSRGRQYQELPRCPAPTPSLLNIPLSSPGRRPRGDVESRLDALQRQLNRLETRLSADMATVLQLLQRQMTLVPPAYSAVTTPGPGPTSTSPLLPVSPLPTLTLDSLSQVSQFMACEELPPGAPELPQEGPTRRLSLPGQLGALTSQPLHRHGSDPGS

The inhibition is the relative decrease from the control value, in per cent. With `CCOc1cccc(=NC2CCCCC2)c2c(C)[nH]c(C)c12`, the inhibition in experiment [1] was 74% (active); in experiment [2], 48% (active); in experiment [3], 56% (active); in experiment [7] it was 13.9% (active). The activity change, negative = inhibition in experiment [4] is -8.98% (active). Moreover, in [5], the signal change vs control was -3.5% (active). Besides, the membrane potential signal change in experiment [6] was -146% (active). Besides, the compound was classed as inactive in experiment [8] and in [9].
As for `COc1cc(-n2c(=S)[nH]c3ccc(C)cc3c2=O)c(Cl)cc1Cl`, in experiment [10], the activity increase over 3SD of controls was 2.8% (active). Moreover, the activation over 3SD threshold in experiment [11] was -13.6%. For the same compound, the potentiation, less the hit threshold in [12] is 1.9% (active). For the same compound, in experiment [13], the activity over 3SD threshold is -22.9%. Further, the outcome in [14] and in [17] was inactive. Further, the potentiation in experiment [15] is 22.5% (active); in experiment [16], 153% (active).
Consider `CNc1ccc2oc(C[C@H]3O[C@@]4(CC[C@H]3C)O[C@H]([C@H](C)C(=O)c3ccc[nH]3)[C@H](C)C[C@H]4C)nc2c1C(=O)O`, for which the potentiation in experiment [15] was 89% (active); in [16], 210% (active). The result in experiment [17] was inactive.
